# Screening data from PubChem BioAssay.
# Many of the other results were omitted from the sample, so hits are more common in it than they were.
# Shiga toxin inh: Shiga toxin inhibition | inhibition, % at 38.7 µM | hit rate 9.2% among 290,000 | Vero cells, Shiga toxin protein synthesis inhibition reporter; in the data active means inhibition mostly above about 28%, no sharp cut-off; inactive means mostly below about 43%; further: 0% is about no effect
# LmPK inhibitor: inhibitors of Leishmania mexicana pyruvate kinase. hit rate 0.37% among 290,000. Potency, µM (titrated, usually from 57.5 µM), for the others: at the top dose activity change, negative = inhibition, hits mostly inhibitors. purified LmPK, Kinase-Glo ATP luminescence, 1 h. Q27686; further: potency means the concentration at half of the fitted maximal effect; on the % scale 0 is the no-effect control and ±100 the full control effect
#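 qHTS format; LmPK 0.1 nM; substrates PEP 0.5 mM and ADP 0.1 mM. One-hour room-temperature incubation, then coupled luciferase luminescence; 0.5 nM enzyme wells mark activation.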
# Sm TGR block: inhibitors of Schistosoma mansoni thioredoxin glutathione reductase. Q962Y6. purified TGR, DTNB reduction, TNB absorbance 405 nm. Potency, µM (top dose mostly 114 µM), for the others: at the top dose activity change, negative = inhibition, actives largely listed as inhibitors. hit rate 3% among 360,000. AID 485364; further: potency means the concentration at half of the fitted maximal effect; on the % scale 0 is the no-effect control and ±100 the full control effect; nearly all actives have a fitted effect of over 60% in size
#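 First, TGR (20 nM dispensed) and NADPH were mixed with compound. Second, a 15 min room-temperature incubation followed. Third, further NADPH and then DTNB were added to start the reaction. Finally, TNB absorbance was monitored kinetically.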
# CHX counter: counter-screen hit for Shiga toxin inhibitors, cycloheximide; cell reporter, cycloheximide protein synthesis inhibition counterscreen; max response, %; hit rate 12% among 300,000; in the data active means max response mostly above about 13%, no sharp cut-off; inactive means mostly below about 14%; further: read at 38.3 µM for the half of the compounds with a filed dose; 0% is about no effect
# FBPA Giardia inh: inhibitors of Giardia lamblia fructose-1,6-bisphosphate aldolase; Potency, µM (top dose mostly 59.6 µM), without a hit: at the highest dose activity, negative = inhibition, hits mostly inhibitors; hit rate 0.71% among 290,000; A8B2U2; purified Giardia FBPA; further: potency means the concentration at half of the fitted maximal effect; on the % scale 0 is the no-effect control and ±100 the full control effect; nearly all actives have a fitted effect of over 55% in size
# Target sequence (A8B2U2 whole entry, looked up): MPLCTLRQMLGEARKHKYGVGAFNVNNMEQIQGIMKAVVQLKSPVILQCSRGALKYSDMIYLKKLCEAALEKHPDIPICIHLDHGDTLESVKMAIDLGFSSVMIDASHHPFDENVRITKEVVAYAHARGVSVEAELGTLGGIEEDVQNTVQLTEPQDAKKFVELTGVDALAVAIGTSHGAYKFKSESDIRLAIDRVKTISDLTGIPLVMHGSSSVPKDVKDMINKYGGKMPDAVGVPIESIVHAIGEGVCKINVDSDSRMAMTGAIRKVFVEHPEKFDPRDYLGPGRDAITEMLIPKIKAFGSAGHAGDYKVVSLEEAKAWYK
#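 Giardia FBPA (40 nM reagent) was preincubated 10 min at RT with compound (up to 57.5 uM final), then substrate plus GAPDH/TPI/NAD/arsenate coupling system with diaphorase/resazurin was added; resorufin fluorescence (525/598 nm) was read after 20 min.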
# Tb PYK inh: blocks Trypanosoma brucei pyruvate kinase; Q57TT1; TbPYK enzyme, Kinase-Glo Plus ATP luminescence, 45 min; Potency, µM (top dose mostly 76.8 µM), inactives show at the top dose activity, negative = inhibition, usual class: inhibitors; hit rate 0.12% among 410,000; AID 624173; further: potency means the concentration at half of the fitted maximal effect; on the % scale 0 is the no-effect control and ±100 the full control effect; nearly all actives have a fitted effect of over 50% in size
#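 Luminescence from Kinase-Glo Plus, added after a 45-minute room-temperature reaction, served as the end-point read-out. The enzyme and substrate were preincubated with compound before ADP (130 uM final) initiated turnover. Concentration-effect curves came from normalized qHTS data.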
# * = called active by the depositor; ? = inconclusive; . = no result given; + = active, no number; [ ] = another dose, or the depositor's remark. Unless noted, the call rests on the fitted dose curve; in most records, active means well fitted curve in the direction sought with a large enough effect; inconclusive means small, poorly fitted or top-dose-only effect, or another doubt; inactive means no such curve, though single readings can be large; an effect the other way counts as inactive or inconclusive.
SMILES,Shiga toxin inh,LmPK inhibitor,Sm TGR block,CHX counter,FBPA Giardia inh,Tb PYK inh
c1ccc(C2CC3CC(c4ccco4)N2O3)cc1 (stereo not drawn),4,2%,35µM*,-1,1%,2%
CCCCC/C=C\C/C=C\C/C=C\C/C=C\CCCC(=O)NCCc1ccc(O)c(O)c1,45,.,.,19,?,.
Cc1ccc(CNc2ccc3c(c2)nc(C)n3C)cc1,.,1%,-3%,30*,-28%,-4%
Cc1cc(-c2n[nH]c(=S)n2-c2ccccc2C)cs1,26,10µM*,0%,12,-1%,?
Cc1nn(C)cc1/C=N/NC(=S)Nc1ccc(Cl)cc1Cl,+,5%,8%,12*,-6%,-3%
COC(=O)c1ccccc1NC(=O)CSc1c2c(nc3ccc(Cl)cc13)CCCC2,.,.,5%,.,.,0%
O=C(Nc1ccc(F)cc1F)Nc1sccc1-c1nc2ccccc2s1,17,11%,-2%,3,?,0%
CCCOCc1ccc(O)c2ncccc12,17,2%,28µM*,1,?,3%
C/C(CC(=O)Nc1ccc(Cl)cc1Cl)=N\NC(=O)c1ccncc1,19,2%,?,19,-7%,0%
CCN1CCN(c2ccc(NC(=O)c3ccco3)cc2Cl)CC1,59*,0%,10%,27*,11%,0%
Cc1ccc(N=Nc2c(C)[nH]n(C(N)=S)c2=O)cc1,56,-2%,-2%,26,-1%,4%
Oc1ccc(Cl)cc1N=Nc1ccccc1,37,-3%,-22%,27*,-9%,2%
Cc1ccc(-n2sc3cc(F)ccc3c2=O)c(C)c1,.,.,.,.,.,10µM*
Cc1ccc(S(=O)(=O)N(C)C)cc1NC(=O)C(C)OC(=O)C1CCC1 (stereo not drawn),.,.,.,.,.,2%
O=C(Nc1cccc(O)c1)c1ccc(NC(=O)C2CCCO2)cc1 (stereo not drawn),110*,-9%,1%,47*,3%,6%
CN(Cc1ccccc1)C(=O)c1ccc([N+](=O)[O-])o1,42*,3%,40µM*,19*,-4%,5%
N#C/C=C/C(=C\Nc1ccc(Cl)cc1)S(=O)(=O)c1ccccc1,4,0%,?,-2,7%,-5%
O=C(CSc1nnc(CNC(=O)c2c(F)cccc2Cl)o1)NCc1ccc(F)cc1,-11,-9%,-2%,-1,.,1%
c1cnc2c(OCc3cn4cccnc4n3)cccc2c1,77,-7%,-7%,28*,-5%,-4%
CCOc1cc(C2CC(=O)NC(SCC)=C2C#N)ccc1O (stereo not drawn),-12,4%,-16%,-1,-28%,-14%
Oc1ccc(COCc2ccccc2)c2cccnc12,147*,-8%,35µM*,68*,13%,-8%
CN(CCOc1ccc(Cl)c(Cl)c1)Cc1ccccc1,.,5%,-18%,-3,?,-11%
CCCCCC1CC(CC#CCN2CCOCC2)C(=O)O1 (stereo not drawn),14,-8%,22µM*,-2,3%,3%
CC(C)Cc1cc(C(=O)Nc2ccc3c(c2)OCO3)no1,72*,-1%,1%,36*,0%,1%
COCCn1c(=O)c(C)nc2cncnc21,.,.,.,.,-9%,.
SMILES,Shiga toxin inh,LmPK inhibitor,Sm TGR block,CHX counter,FBPA Giardia inh,Tb PYK inh
O=C(/C=C/Nc1cccc(C(F)(F)F)c1)c1ccc(Oc2ncccn2)cc1,87*,-8%,6%,47*,-5%,-12%
COc1ccccc1C(=O)Nc1nnc(SCC(=O)NCc2ccco2)s1,63*,1%,?,43*,.,-10%
CCCNC(=O)OC[C@@H]1O[C@H](CCO/N=C\[C@@H](OC)[C@H](C)/C=C\CC(=O)OC)C=C[C@@H]1Oc1ccc(OC)cc1,.,.,.,.,1%[12.9 µM],.
Cc1ccc(O)c(N=Nc2ccccc2)n1,.,.,.,.,-3%,?
COC(=O)C(C(C)=O)C(NC(=O)NCc1ccccc1)c1ccccc1 (stereo not drawn),.,.,.,.,-1%[12.9 µM],.
CCOC(=O)C1(Cc2ccccc2Cl)CCN(S(=O)(=O)N(C)C)CC1,14,8%,4%,6,-10%,0%
COc1cc(C(=O)NCc2nc3cccnc3n2Cc2ccc(C)cc2)cc(OC)c1OC,.,.,5%,.,.,0%
COC(=O)c1scc(-c2ccc(C)cc2)c1S(=O)(=O)N1CCN(c2cccc(Cl)c2)CC1,.,.,-8%,.,.,-6%
Oc1ccc(Br)cc1CNc1ccccn1,38,6%,6%,13*,-1%,-26%
CCOc1cc(-c2nc(-c3ccc(-c4ccc(C)cc4)nc3OC)no2)cc(OCC)c1OCC,.,.,2%,.,.,1%
O=C(/C=C/c1ccc(Cl)cc1Cl)N1CCc2ccccc21,61*,-18%,1%,32*,0%,-5%
Cc1cc(C(=O)CSc2nnc(N)s2)c(C)n1CCc1ccc(Cl)cc1,25,2%,0%,13,-7%,1%
COC(=O)c1cc(NC2(c3ccccc3)C(=O)c3ccccc3C2=O)cc(C(=O)OC)c1,.,.,21%,.,.,1%
COc1ccc(Br)cc1S(=O)(=O)N1CCCc2ccccc21,36*,4%,19%,20*,-5%,0%
Cc1cccc(CSc2nnc(-c3ccco3)n2C)c1,42,-1%,0%,22*,6%,2%
CCCCCCOc1ccc(OCC(O)CN2C(=O)NC(C)(C)C2=O)cc1 (stereo not drawn),175*,8%,0%,43*,5%,1%
Cc1cc(C(=O)CCl)c(C)n1CCc1ccc(Cl)cc1,32,-2%,7.9µM*,11,-13%,-5%
CCOc1ccc(N(C)C(=O)c2oc(=O)c3ccccc3c2-c2ccccc2)cc1,.,.,8%,.,.,-3%
O=C(Nc1nc2ccc(Cl)cc2s1)c1ccc(Br)o1,87*,-6%,0%,34*,1%,4%
COCCNC(=O)C(C)OC(=O)C1=Cc2ccccc2OC1 (stereo not drawn),18,-4%,-1%,15*,2%,-9%
C[C@]12CC[C@@H]3c4ccc(O)c(O)c4CC[C@H]3[C@@H]1CC[C@@H]2O,36,1µM*,?,8,13µM*,10µM*
COCCCNC(=O)C1CCCN(c2nn3cc(-c4ccc(C)cc4)nc3s2)C1 (stereo not drawn),.,.,-3%,.,.,3%[15.4 µM]
COc1ccc(OC)c(N(CC(=O)NCc2ccccc2)S(=O)(=O)c2ccccc2)c1,.,.,7%,.,.,0%
CC[C@@H]1OC(=O)C[C@H](O)[C@@H](C)[C@@H](O[C@H]2O[C@@H](C)[C@H](O[C@@H]3C[C@](C)(O)[C@H](O)[C@@H](C)O3)[C@@H](N(C)C)[C@@H]2O)[C@@H](C=O)C[C@@H](C)C(=O)/C=C/C(C)=C[C@@H]1CO[C@H]1O[C@@H](C)[C@H](O)[C@H](OC)[C@@H]1OC,.,.,.,.,.,3%
CCOC(=O)C1CCCN(CCC(=O)Nc2ccc(C)c(C)c2)C1 (stereo not drawn),-1,2%,2%,2,-3%,7%
CCOc1ccc(/C=N/NC(=O)Nc2ccccc2)cc1,69*,-1%,2%[57.1 µM],41*,5%,0%
